From PubChem BioAssay
ALOX15B inhib: blocks human 15-lipoxygenase 2 activity. O15296. hit rate 0.56% among 110,000. Potency, µM (top dose mostly 57.1 µM), inactives show at the highest dose activity change, negative = inhibition, actives largely listed as inhibitors. purified 15hLO-2, xylenol orange hydroperoxide absorbance; also: % is scaled to controls: 0 for no effect and ±100 for the full control effect; nearly all actives have a fitted effect of over 60% in size
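Purified human 15hLO-2 (50 nM) preincubated 15 min with compound, then 45 uM arachidonic acid for 90 min at RT in 25 mM Hepes pH 7.5, 0.01% Triton X-100. Hydroperoxide detected by Fe-xylenol orange; 573/405 nm absorbance ratio.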
Casp7 inh: allosteric or competitive inhibitors of human caspase-7. AID 889. Potency, µM (series often up to 57.5 µM), for inactives: at the top dose activity change, negative = inhibition, actives largely listed as inhibitors. hit rate 0.02% among 75,000. recombinant caspase-7, Ac-DEVD-AFC fluorescence rate. P55210; active = well fitted inhibition curve with a large enough effect in the main read-out, with a control signal flat, not every such curve was filed as active; inconclusive = small, poorly fitted or top-dose-only effect, or a change in a side signal; also: % of control where 0% means no effect
Target sequence (P55210 24-198 limits assumed): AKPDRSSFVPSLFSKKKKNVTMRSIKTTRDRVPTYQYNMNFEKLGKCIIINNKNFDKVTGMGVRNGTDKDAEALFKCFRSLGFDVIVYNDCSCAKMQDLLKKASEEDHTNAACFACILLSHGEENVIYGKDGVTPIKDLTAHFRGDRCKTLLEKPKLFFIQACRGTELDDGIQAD
Target sequence (P55210 207-303 limits assumed): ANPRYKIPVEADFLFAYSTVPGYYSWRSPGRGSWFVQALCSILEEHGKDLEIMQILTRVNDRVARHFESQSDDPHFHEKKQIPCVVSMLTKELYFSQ
HEK293 cAMP cs: parental HEK293 cAMP activation (counter-screen). parental HEK293 CNG cAMP sensor, membrane potential fluorescence. Potency, µM (doses to about 57.1 µM), without a hit: at the top dose activation, actives largely listed as activators. hit rate 2.5% among 73,000; also: % of control where 0% means no effect; nearly all actives have a fitted effect of over 55% in size
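Counterscreen for endogenous-receptor signalling: CNG-channel HEK 293 cells report cAMP rise by membrane depolarization. After 60 min dye equilibration with 100 uM RO 20-1724, compounds incubated 30 min before bottom-read fluorescence at 590 nm.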
TSHR ag: TSH receptor (human) agonism; HEK293-CNG-TSHR cells (CNG channel as cAMP sensor), membrane potential dye, cAMP; Potency, µM (highest dose often 57.1 µM), without a hit: at the highest dose activation, usual class: activators; hit rate 0.48% among 73,000; AID 926; active = well fitted activation curve with a large enough effect in the main read-out, with a control signal flat, not every such curve was filed as active; inconclusive = small, poorly fitted or top-dose-only effect, or a change in a side signal; inactive = no such curve, though single readings can be large or run the other way; % of control where 0% means no effect;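 also: the control signal comes from parental cells without the receptor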
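HEK 293 cells stably expressing TSHR and a cAMP-gated CNG channel; parental CNG-only cells as counterscreen. Cells preloaded 60 min with membrane potential dye plus 100 uM RO 20-1724, then compound 30 min; fluorescence read at 590 nm.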
ALOX15 inhib: blocks human 15-lipoxygenase activity. P16050. purified 15hLO-1, xylenol orange hydroperoxide absorbance. Potency, µM (series often up to 57.1 µM), inactives show top-dose activity change, negative = inhibition, most hits filed as inhibitors. hit rate 1.4% among 74,000. AID 887; also: % is scaled to controls: 0 for no effect and ±100 for the full control effect; nearly all actives have a fitted effect of over 55% in size
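Purified human 15hLO-1 (40 nM final) in 25 mM Hepes pH 7.5, 0.01% Triton X-100 was preincubated with compound 15 min at room temperature, then reacted 6 min with 50 uM arachidonic acid; hydroperoxide detected by Fe-XO, 573/405 nm absorbance ratio.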
Casp1 inh: caspase-1 (human) inhibition, allosteric or competitive | P29466 | Caspase-1 enzyme, Ac-WEHD-AFC fluorogenic rate | Potency, µM (series often up to 57.5 µM), inactives show at the top dose activity change, negative = inhibition, hits mostly inhibitors | hit rate 0.03% among 75,000 | AID 900;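 also: plate controls were vehicle for no effect and no substrate for full effect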
* hit, by the source's call; ! = repeats disagree; [ ] = another dose, or the depositor's remark. Only some compounds are listed: those with a hit (about 3% of all), similar ones and a draw of the others. Unless noted, calls follow the shape of the dose curve; as a rule, active = well fitted curve in the direction sought with a large enough effect; inconclusive = small, poorly fitted or top-dose-only effect, or another doubt; inactive = no such curve, though single readings can be large; an effect the other way counts as inactive or inconclusive. Potency is read from the fitted curve at half-maximal effect.

For Cc1ccc(/C=N/c2sc3c(c2C#N)CCCCC3)o1 the results were ALOX15B inhib -29.8%, Casp7 inh -9.9%, HEK293 cAMP cs 6.4%, TSHR ag -1.9%, ALOX15 inhib 25.1µM* and Casp1 inh inconclusive.
O=C(Nc1cccc(C(F)(F)F)c1)C1CCCN(c2ncccn2)C1 (stereo not drawn) was read as ALOX15B inhib 5.4%, Casp7 inh 0.2%, HEK293 cAMP cs 25.1µM*, TSHR ag inconclusive, ALOX15 inhib inconclusive and Casp1 inh 1.2%.
`CN(C)c1nc(Oc2ccc(C(=O)OCC(=O)Nc3ccccc3)cc2)nc(N(C)C)n1` gave ALOX15B inhib 6.3%, Casp7 inh -2.2%, HEK293 cAMP cs 3.16µM*, TSHR ag inconclusive, ALOX15 inhib -16.8%[11.4 µM] and Casp1 inh -4.3%.
CC(C)CC1(C(=O)O)C=CCN1C(=O)c1ccccc1 (stereo not drawn) was read as ALOX15B inhib -0.2%, Casp7 inh -0.9%, HEK293 cAMP cs 10.8%, TSHR ag 2.1%, ALOX15 inhib -8.9% and Casp1 inh -0.2%.
`c1ccc(N2CCN(c3nc4ccccc4n4cnnc34)CC2)cc1` gave ALOX15B inhib -7.9%.
`O=C(CSc1nc2ccccc2c(=O)n1-c1ccc(F)cc1)NCc1ccco1` gave ALOX15B inhib -5.9%.
Cc1cc(C)c2nc(-c3ccccn3)cc(C(=O)Nc3cc(C)on3)c2c1 was read as ALOX15B inhib -2.9%, Casp7 inh -3.9%, HEK293 cAMP cs 15.8µM*, TSHR ag inconclusive, ALOX15 inhib -5.2% and Casp1 inh -2.5%.
`CCCCCCC#CC1C=CC(OC(C)=O)C(COC(C)=O)O1` (stereo not drawn) gave Casp7 inh -1.9%[11.5 µM], HEK293 cAMP cs -0.9%[11.4 µM], TSHR ag 0.7%[11.4 µM], ALOX15 inhib 3.6%[11.4 µM] and Casp1 inh -1.4%[11.5 µM].
Screening CN1CCc2nc(NC(=O)c3cccc(S(=O)(=O)N4CCc5ccccc54)c3)sc2C1 returned ALOX15B inhib 38.5%, Casp7 inh inconclusive, HEK293 cAMP cs 16.0%, TSHR ag 10.8%, ALOX15 inhib 15.8µM* and Casp1 inh inconclusive.
Screening CCN1C(=O)[C@H]2[C@H]3[C@H](O)[C@H](O)C/C(=N/OC[C@@H](O)[C@H]4O[C@H]5OC(C)(C)O[C@H]5[C@@H]4O)[C@@H]3CC[C@@H]2C1=O returned Casp7 inh -0.7%[11.5 µM], HEK293 cAMP cs 0.2%[11.4 µM], TSHR ag -0.2%[11.4 µM], ALOX15 inhib -0.6%[11.4 µM] and Casp1 inh -2.2%[11.5 µM].
`Cc1ccc(-c2c3c([nH]c(=S)c2C#N)CCCC3)o1` gave ALOX15B inhib inconclusive, Casp7 inh -14.6%, HEK293 cAMP cs 7.1%, TSHR ag 0.7%, ALOX15 inhib 10µM* and Casp1 inh -2.2%.
`COC(=O)[C@@]1(Cc2ccc(OC)cc2)[C@H]2c3cc(C(=O)N4CCCC4)n(CCO)c3C[C@H]2CN1C(=O)c1ccccc1` gave ALOX15B inhib -1.6%, Casp7 inh -1.4%, HEK293 cAMP cs 15.7%, TSHR ag 1.5% and Casp1 inh -1.2%.
For O=C(Nc1ccccc1)N1CCCC2CCCCC21 (stereo not drawn) the results were ALOX15B inhib -5.1%.
For CC(C)c1ccc(C2CC(=O)N3CN(Cc4ccco4)CSC3=C2C#N)cc1 (stereo not drawn) the results were ALOX15B inhib inconclusive, Casp7 inh -8.5%, HEK293 cAMP cs -0.1%, TSHR ag 6.1%, ALOX15 inhib 12.6µM* and Casp1 inh -0.6%.
Cc1csc2nc(CSc3nc4ccccc4o3)c(Br)n12 was read as ALOX15B inhib 9.9%, Casp7 inh -3.6%, HEK293 cAMP cs 25.1µM*, TSHR ag inconclusive, ALOX15 inhib -18.1% and Casp1 inh -5.8%.
Screening COC(=O)c1ccccc1NC(=O)C1CC(=O)N(c2ccc(F)cc2)C1 (stereo not drawn) returned ALOX15B inhib 1.8%, Casp7 inh -0.6%, HEK293 cAMP cs 25.1µM*, TSHR ag inconclusive, ALOX15 inhib 4.6% and Casp1 inh -1.5%.
